Results reported in PubChem BioAssay AID1362 (SRMLSC, 2008).
Hit rate of the full screen: of about 190,000 compounds, about 4,000 (2.1%) were called active. No stated cut-off is given here; in the data, active means inhibition above about 58%; inactive means the rest, inconclusive results apart; tested in S. cerevisiae. The sample as a whole holds a higher share of actives than the screen did.

Assay: growth inhibition of WT strain, primary screen, mitochondrial fusion inhibitor project, WT and mutant strains, chemical genetic (AID 1362)
Conditions: mitochondrial fusion phenotypic screen, at 10 µM
[1] = WT strain, growth inhibition, stronger effect = higher value

| SMILES | inhibition [1] | inhibition (mutant strain inhibition) [%] |
| --- | --- | --- |
| OC(CN=c1sc2ccccc2n1CC(O)COc1ccccc1)COc1ccccc1 (stereo not given) | 74.3% (active) | 39.9 |
| S=C(NCC1COc2ccccc2O1)Nc1ccc(Br)cc1 (stereo not given) | 5.47% (inactive) | 7.77 |
| O=C(COc1ccc(-c2ccccc2)cc1)NN=C1CCCC1 | 2.21% (inactive) | -3.38 |
| O=C(Nc1cccc(S(=O)(=O)N2CCCCC2)c1)c1ccc2c(c1)OCO2 | 9.86% (inactive) | 4.97 |
| COc1ccc(CS(=O)/C(Cl)=C(/Cl)C(=O)Nc2ccc(OC)nc2)cc1 (stereo not given) | 80% (inactive) | 83.5 |
| COc1ccc(OC)c(C(=O)c2ccc(C(=O)N3CCN(Cc4csc(C)n4)CC3)cc2)c1 | -23% (inactive) | 5.3 |
| Cc1ccccc1CN1C[C@@H]2C[C@@H](c3ccc4nsnc4c3)N3CCC[C@@]23C1=O | 7.94% (inactive) | 5.04 |
| COc1cc(NC(=O)CN(C)S(=O)(=O)c2ccc3nc(C)sc3c2)cc(OC)c1 | 5.19% (inactive) | 4.68 |
| Cc1nc(N2CCC(C)CC2)c2c(C)c(C(=O)Nc3cc(F)ccc3C)sc2n1 | 64% (active) | -25.2 |
| [O-][n+]1c2c(nn1-c1ccc(Cl)c(Cl)c1)-c1nonc1CC2 | 38% (inactive) | 6.81 |
| S=C(NCCc1ccccc1)NCC1CCCO1 (stereo not given) | -1.69% (inactive) | 7.51 |
| Cc1ccccc1NCC(=O)N/N=C\c1ccc([N+](=O)[O-])s1 | 66.5% (active) | 43.8 |
| Cc1c(Cl)cccc1NC(=S)N(Cc1ccccc1)Cc1cccnc1 | 32.8% (inactive) | 35.6 |
| CCOC(=O)c1c(C)[nH]c2c1-c1ccccc1C(=O)C2=O | 46.9% (inactive) | 15 |
| CCCCCCCCc1c(O)nc(-n2[nH]c(C)c(CCO)c2=O)[nH]c1=O | -1.35% (inactive) | -2.06 |
| CCOCCCn1c(NN)nc2ccccc2c1=O | 4.28% (inactive) | 1.61 |
| CC1(c2ccccc2)CC(C)(C)N(C(=O)c2cc([N+](=O)[O-])cc([N+](=O)[O-])c2)c2ccccc21 (stereo not given) | 57% (inactive) | 35.9 |
| Cc1csc(Nc2ccc(Cl)cc2)[n+]1-c1ccc(Cl)cc1 | 78.4% (active) | 70 |
| Cc1cccc(-c2ncc(CN3CCC(CO)(CCCc4ccccc4)CC3)cn2)c1 | 84.8% (active) | 70.5 |
| Cc1cccc(C2=N/C(=C/c3cccs3)C(=O)O2)c1 | -7.49% (inactive) | 9.32 |

| SMILES | inhibition [1] | inhibition (mutant strain inhibition) [%] |
| --- | --- | --- |
| O=C(/C=C/c1ccc(Cl)cc1)N1CCN(c2ccccc2[N+](=O)[O-])CC1 | 65.4% (active) | 39.2 |
| S=c1nc(C23CC4CC(CC(C4)C2)C3)nc2sccn12 | 23.5% (inactive) | 16.9 |
| Cc1cc(C(F)F)n2nc(C(=O)Nc3ccc(S(=O)(=O)NC45CC6CC(CC(C6)C4)C5)cc3)nc2n1 | -1.63% (inactive) | -19.6 |
| COC(=O)Cc1ccc(N(Cc2ccccc2F)S(=O)(=O)c2ccc(Br)cc2)cc1 | 69.7% (active) | 64.6 |
| O=C(Nc1ccc2ccccc2c1)/C(=C/c1cccc(Br)c1)NC(=O)c1ccco1 | 17.2% (inactive) | 10.9 |
| CS(=O)(=O)N(Cc1ccccc1Cl)c1ccc(C(=O)NCc2cccnc2)cc1 | 1.43% (inactive) | 5.31 |
| Cc1ccc(S(=O)(=O)N(C)CC(=O)OCC(=O)N2CC(=O)Nc3ccccc32)cc1 | -2.48% (inactive) | -6.41 |
| NS(=O)(=O)c1cccc(NC(=O)CSc2nc3ccccc3n2-c2ccccc2)c1 | -7.39% (inactive) | 1 |
| CN(C)S(=O)(=O)c1cccc(NC(=O)COC(=O)/C=C/c2cccs2)c1 | 0.4% (inactive) | -0.76 |
| COc1ccccc1C(c1nnnn1CC1CCCO1)N1CCN(c2ccccc2)CC1 (stereo not given) | 24.2% (inactive) | -7.45 |
| COc1ccc2c(c1)CCc1c(C(=O)Nc3c(C)n(C)n(-c4ccccc4)c3=O)noc1-2 | -9.3% (inactive) | -13 |
| COCCNC(=S)Nc1cc(S(=O)(=O)N2CCOCC2)ccc1N1CCCCC1 | 22% (inactive) | 22.7 |
| O=C(COc1ccc(Cl)cc1)N1CCN(S(=O)(=O)c2ccc(Cl)cc2)CC1 | -16.2% (inactive) | -6.77 |
| COc1ccc(C(=O)N2CC3(C)CC2CC(C)(C)C3)cc1OC (stereo not given) | -9.9% (inactive) | 6.2 |
| CCC(=O)c1ccc(OCC(O)CN2CCN(c3cccc(C(F)(F)F)c3)CC2)cc1 (stereo not given) | 10.7% (inactive) | 17.1 |
| Cc1nc(NCCN)c(C#N)c2c1COC(C)(C)C2 | 24.4% (inactive) | 10.2 |
| CCCCCC(=O)Nc1ccc(C(=O)N/N=C/c2ccc([N+](=O)[O-])cc2)cc1 | -17% (inactive) | 15.9 |
| O=C(COc1ccc(Cl)cc1)N1CCN(c2cccc(C(F)(F)F)c2)CC1 | 59.2% (active) | 27.3 |
| O=S(=O)(Cc1ccccc1)c1nc2ccccc2n1Cc1ccccn1 | 23.5% (inactive) | 10.5 |
| OC(COc1ccc2ccccc2c1)Cn1cncn1 (stereo not given) | 4.91% (inactive) | -2.41 |

| SMILES | inhibition [1] | inhibition (mutant strain inhibition) [%] |
| --- | --- | --- |
| COCCNc1nc2nonc2nc1N1CCCC1c1nccs1 (stereo not given) | 17.4% (inactive) | 12.6 |
| Cc1ccc2nc(NCCCNC(=O)c3cnccn3)c(C#N)cc2c1 | 90.6% (active) | -2.29 |
| CCn1c(N)c(Br)c(=O)[nH]c1=O | -1.38% (inactive) | 6.81 |
| Cc1ccc(CNC(=O)c2cccnc2Cl)cc1 | -14.3% (inactive) | -25.1 |
| CN(C)CCN=c1cc(-c2ccccc2)oc2ccc(Cl)cc12 | 10.8% (inactive) | 15.6 |
| CCCCN(CC(=O)NC(C)(C)C)C(=O)C(=O)Nc1ccc2c(c1)OCCO2 | -14.6% (inactive) | 11 |
| Cc1c(Cl)cccc1NC(=O)CC1SC(=NCC2CCCO2)NC1=O (stereo not given) | -15.1% (inactive) | 19 |
| Cc1cc(C)cc(NS(=O)(=O)c2ccc(Oc3ncc(C(F)(F)F)cc3Cl)cc2)c1 | 75.5% (active) | 23.7 |
| CN1C(=O)C(CC(=O)Nc2ccccc2)S/C1=N/c1nccs1 (stereo not given) | -7.94% (inactive) | 3.24 |
| c1n[nH]c(NCc2ccc3c(c2)OCO3)n1 | 76.9% (active) | 23 |
| COc1ccc(NS(=O)(=O)c2ccc(O)c(C(=O)OCC(=O)NC3CCCCC3)c2)cc1 | -15% (inactive) | 17.3 |
| CCc1ccccc1NC(=O)c1cccs1 | 2.87% (inactive) | -2.72 |
| COc1ccc(-c2ccc(CNCCCN3CCOCC3)o2)cc1Cl | 6.85% (inactive) | 12.6 |
| S=C(NCCc1ccccc1)NCc1ccccc1Cl | 62% (active) | 35.9 |
| CCOc1ccc(/C=C(/NC(=O)c2ccccc2)C(=O)NCCC(=O)O)cc1 | -9.33% (inactive) | 4.17 |
| CC(=O)NCC(=O)N(Cc1ccco1)C1(C(=O)NC2CCCC2)CCCCC1 | -0.52% (inactive) | 10.2 |
| Cc1ccc(NC2=C(Cl)C(=O)OC2OC(=O)c2ccccc2C)cc1 (stereo not given) | 72.2% (active) | 69 |
| COc1cc(CNc2ncn[nH]2)ccc1OCc1ccccc1C | -10% (inactive) | 6.17 |
| OCC1(Cc2ccccc2)CCN(Cc2cc3ccccc3o2)CC1 | 24.3% (inactive) | 36.2 |
| CSc1ccc(/C=N/N2CCN(Cc3ccccc3Cl)CC2)cc1 | 43.5% (inactive) | 23.8 |
